Screening results (PubChem)
Most compounds without a hit are left out; they make up all but 9.4% or so of the library.
SARS PLP yeast = inhibitors of SARS-CoV papain-like protease in yeast | AID 485353 | hit rate 0.19% among 330,000 | Potency, µM (top dose mostly 32.9 µM), for the others: at the highest dose activity, positive = growth rescue, hits mostly activators | S. cerevisiae expressing SARS-CoV PLpro, growth rescue; calls by dose curve; note: 0% is about no effect; nearly all actives have a fitted effect of over 55% in size
Pf growth 96h = P. falciparum growth inhibition at 96 hours; hit rate 6.9% among 320,000; Potency, µM (titrated, usually from 28.7 µM), without a hit: at the top dose activity change, negative = inhibition, actives largely listed as inhibitors; P. falciparum luciferase reporter growth, 96 h; AID 504834; note: % is set by controls: 0 for no effect and ±100 for the full control effect
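Two-generation exposure (96 h) targets delayed-death phenotype. Reporter parasites carrying integrated firefly luciferase, in red cells at 2% hematocrit and 0.05% parasitemia final, kept at 37 C, 5% CO2; luminescence loss indicates inhibition.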
AMA1-RON2 inh = disrupts binding of P. falciparum AMA1 to RON2; AID 720542; hit rate 0.2% among 360,000; Potency, µM (top dose mostly 58.2 µM), for the others: at the highest dose activity change, negative = inhibition, most hits filed as inhibitors; AlphaScreen AMA1-biotinylated RON2 peptide binding;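 note: 0% = vehicle wells and -100% = peptide control; nearly all actives have a fitted effect of over 45% in size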
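AMA1 (3D7) with his tag at 25 nM final met compounds first, then biotinylated RON2 peptide at 25 nM; detection used donor plus acceptor beads, 10 µg/mL apiece, read by AlphaScreen after 30 min at room temperature.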
Pf growth 48h = inhibits P. falciparum growth in the first generation, 48 h | P. falciparum luciferase growth in erythrocytes, 48 h | Potency, µM (top dose mostly 28.7 µM), for inactives: at the highest dose activity change, negative = inhibition, usual class: inhibitors | hit rate 5.9% among 310,000; note: % is set by controls: 0 for no effect and ±100 for the full control effect
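Erythrocytes infected with P. falciparum carrying an integrated firefly luciferase reporter (2% hematocrit, 0.1% parasitemia final) were exposed to compounds in RPMI 1640 with 0.5% Albumax at 37 C, 5% CO2. Growth inhibition was scored as reduced luminescence.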
The depositor's hits bear a star; ? = inconclusive; . = not tested or not shown; [ ] = another dose, or the depositor's remark. Unless noted, calls come from the whole dose curve; as a rule, active = well fitted curve in the direction sought with a large enough effect; inconclusive = small, poorly fitted or top-dose-only effect, or another doubt; inactive = no such curve, though single readings can be large; an effect the other way counts as inactive or inconclusive. Potency is the fitted concentration of half-maximal effect.

SMILES	SARS PLP yeast	Pf growth 96h	AMA1-RON2 inh	Pf growth 48h
Cc1ccc(C)c(N(C)C(=O)c2coc(=O)c3ccccc23)c1	1.9%	194.2%	9.7%	3.4%
Nc1cc(S(=O)(=O)C(F)(F)F)ccc1C(=O)O	1.4%	0.5%	1.5%	13.1%
CCN1CCN(c2ccc(S(=O)(=O)N3CCOCC3)cc2NC(=O)CCSC)CC1	4.1%	-14.6%	65.4%	?
Cc1c(OC(C(=O)O)c2ccccc2)ccc2c(-c3ccccc3)cc(=O)oc12 (stereo unspecified)	0.2%	-13.2%	4.0%	?
OCCC1CN(Cc2cccn2-c2nccs2)CCN1Cc1ccccc1 (stereo unspecified)	0.5%	2.3%	-3.8%	-1.8%
CC(=O)Oc1cc(C)cc2oc(=O)cc(-c3ccccc3)c12	-0.6%	75.6%	-1.1%	16.1%
COc1cc(OC)c2ccc(=O)oc2c1	1.8%	.	0.0%	.
CS(=O)(=O)N1Cc2cc(C(=O)NCC3CC3)nc(-c3cccc(-c4cccnc4)c3)c2[C@@H]1CCO	.	.	10.1%	.
Cc1ccc(-c2csc3nc(CN(C)Cc4ccccc4)[nH]c(=O)c23)cc1	-3.7%	4.15µM*	-10.4%	11.7µM*
CSc1nsc(/C=C/Nc2ccc(F)cc2)c1C#N	3.4%	6.57µM*	25.2%	-22.8%
Cc1cccc(N(CC(=O)NCc2ccc3c(c2)OCO3)C(=O)CCC(=O)Nc2ccccn2)c1C	16.0%	.	-5.9%	5.86µM*
C=C(NC(=O)C(=C)NC(=O)c1csc(C2=N[C@@H]3c4csc(n4)[C@@H]4NC(=O)c5csc(n5)[C@@H]([C@](C)(O)[C@H](C)O)NC(=O)[C@@H]5CSC(=N5)/C(=C/C)NC(=O)[C@@H]([C@H](C)O)NC(=O)c5csc(n5)[C@]3(CC2)NC(=O)[C@@H](C)NC(=O)C(=C)NC(=O)[C@@H](C)NC(=O)[C@@H]([C@@H](C)CC)N[C@H]2C=Cc3c([C@H](C)O)cc(nc3[C@@H]2O)C(=O)O[C@H]4C)n1)C(N)=O	.	4.05µM*	.	5.73µM*
O=C(Nc1ccccc1)/C(=C\c1cccs1)NC(=O)c1ccccc1	-5.4%	1.47µM*	-0.6%	20.4%
COc1cc(Cl)c(C)cc1NC(=O)CN1C(=O)C2CCCCC2C1=O (stereo unspecified)	9.6%	25.4%	5.7%[11.6 µM]	3.5%
CC1CCCCC1NC(=O)c1cn(C)c2ccc(S(=O)(=O)N3CCCC3)cc2c1=O (stereo unspecified)	2.9%	1.5%	-0.3%	8.28µM*
O=C(Nc1cc(=O)[nH]c2nc(-c3ccc(Cl)cc3)nn12)c1ccccc1	0.8%	0.329µM*	1.5%	0.586µM*
O=C(COC(=O)c1cccc(Br)c1)NCCNC(=O)COC(=O)c1cccc(Br)c1	0.0%	0.415µM*	0.3%	0.465µM*
CCOC(=O)C1CCCN(S(=O)(=O)c2ccc3c(c2)CC(C)N3C(=O)C2CC2)C1 (stereo unspecified)	-3.3%	10.4µM*	-2.8%	-17.9%
CCOC(=O)C1CCN(c2cc(=O)n(C3CCCCC3)c(=O)[nH]2)CC1	6.1%	52.9%	2.2%	2.94µM*
CCNc1nc(NC(C)CC)nc(ON=C(C)C)n1 (stereo unspecified)	0.8%	13.1µM*	1.7%	1.47µM*
Cc1cccc(N2CCN(S(=O)(=O)c3ccc(S(=O)(=O)N4CCCC4)cc3)CC2)c1C	-0.9%	-8.6%	3.8%	.
CCOc1ccccc1Nc1nc(-c2sc(NC(=O)c3ccc([N+](=O)[O-])cc3)nc2C)cs1	-1.0%	?	.	3.29µM*
CS(=O)(=O)N(CC(=O)N1CCCCC1)C1CCCCC1	-0.7%	12.1%	-16.8%	.
COc1ccc(C(=O)Nc2ccc(NC(C)=O)cc2)cc1S(=O)(=O)N(C)Cc1ccccc1	2.9%	4.65µM*	4.5%	?
CC1(C)CC(=O)C=C(NC2CCCCCC2)C1	0.5%	11.7µM*	2.3%	?
SMILES	SARS PLP yeast	Pf growth 96h	AMA1-RON2 inh	Pf growth 48h
COc1ccc(-n2c(=O)c(CCC(=O)N3CCN(c4ccccc4O)CC3)nc3ccccc32)cc1	3.7%	8.28µM*	-20.6%	3.7µM*
COc1ccc(CCNC2CC(=O)N(CCc3ccccc3)C2=O)cc1 (stereo unspecified)	-16.8%	.	-1.9%	9.1%
COc1ccc(-c2cc(-c3ccccc3)nc(N3CCCC3)n2)cc1OC	-5.0%	0.3%	52.3%	9.28µM*
CCc1ccccc1OCC(=O)Nc1ccc(N2CCCC2)cc1C	0.4%	2.62µM*	?	5.22µM*
C=CCn1c(SCC(=O)Nc2cc(NC(C)=O)ccc2OC)nnc1-c1ccccn1	7.7%	-8.9%	-13.6%	19.1%
Cn1c(CNC(=O)Nc2ccccc2)nnc1SCc1ccccc1	-9.9%	.	-14.1%	19.1%
CC(NC(=S)Nc1ccc(OC(F)F)cc1OC(F)F)C(C)(C)C (stereo unspecified)	-9.0%	?	23.3%	?
COc1ccc(C2=C(CN(C)C)C(c3ccccc3)c3ccccc3O2)cc1 (stereo unspecified)	-4.3%	2.62µM*	?	4.65µM*
C=C1C(=O)O[C@@H]2[C@@H]1CC/C(C)=C\CC[C@@]1(C)O[C@H]21	.	9.53µM*	.	?
CCCNC(=O)C1(C)CCCN(C(=O)c2ccc(F)c(Cl)c2)C1 (stereo unspecified)	.	.	-0.7%	.
CCN1/C(=C/c2cccc[n+]2C)Sc2ccc(OC)cc21	-4.7%	-27.5%	-7.9%	1.04µM*
COc1ccc(C(=O)N2CCCC(CO)C2)cc1OC1CCN(C(C)C)CC1 (stereo unspecified)	.	.	-1.1%	.
COCCn1c(-c2ccc(C)cc2)nc2oc3cc(OC)ccc3c(=O)c2c1=O	0.4%	?	-6.7%	4.15µM*
Cc1ccnc(NC(=O)CCC(=O)N(CC(=O)NCc2ccc(F)cc2)c2cccc(F)c2)c1	0.4%	32.4%	-11.2%	6.9%
c1nc(CCO[C@H]2CCCCO2)cc2cc3c(cc12)OCO3	1.5%	.	-3.5%	.
CC(=O)N1CCN(Cc2nc3cc([N+](=O)[O-])ccc3n2C)CC1	0.6%	26.4%	2.0%	14.3%
Cc1ccc(C(=O)Nc2ccc(N3CCN(C)CC3)cc2)c(Cl)c1	3.7%	10.4µM*	-4.0%	109.5%
COc1cccc(CC(=O)Nc2ccc(F)c(S(=O)(=O)N3CCOCC3)c2)c1	.	.	4.6%	.
Cc1cnc(C(=O)N(CC(C)C)c2c(N)n(CC(C)C)c(=O)[nH]c2=O)cn1	-3.0%	4.7%	0.0%	-7.9%
COc1ccc(N2CCN(C(=O)c3ccc(Cn4c(=S)[nH]c5ccc(N6CCOCC6)cc5c4=O)cc3)CC2)cc1	0.8%	38.3%	24.7%	?
COc1cc2cc(CN(Cc3cccnc3)C(=O)NCc3ccccc3)c(=O)[nH]c2cc1OC	-14.5%	?	-5.1%	9.28µM*
COc1ccc(OCC(=O)Nc2ccc3c(c2)nc(CCn2ccccc2=O)n3C)cc1	-1.3%	5.22µM*	26.5%	?
CC(CNS(=O)(=O)c1ccc2c(c1)CC(=O)N2C)c1ccccc1 (stereo unspecified)	24.0%	10.4µM*	-6.8%	9.28µM*
CN(C)C=C1C(=O)N(C2CCCCC2)C(=O)N(C2CCCCC2)C1=O	-13.5%	.	10.2%	31.6%
